Rows were chosen to be rich in hits. Some 5.8% of all compounds tested hit in one or more screens of this group.
RORg inh – qHTS for inhibitors of ROR gamma transcriptional activity | 5.4% of 310,000 active | Nuclear receptor ROR-gamma (Mus musculus), P51450 | Drosophila S2 Gal4-RORgamma UAS-luciferase reporter, 20 h | AID 2551, 2010 | Potency, µM (doses to about 53.6 µM), without a hit: at the top dose activity change, negative = inhibition, hits mostly inhibitors; further: potency means the concentration at half of the fitted maximal effect; on the % scale 0 is the no-effect control and ±100 the full control effect; nearly all actives have a fitted effect of over 60% in size
Target sequence (P51450 whole entry, looked up, the tested form may be a part): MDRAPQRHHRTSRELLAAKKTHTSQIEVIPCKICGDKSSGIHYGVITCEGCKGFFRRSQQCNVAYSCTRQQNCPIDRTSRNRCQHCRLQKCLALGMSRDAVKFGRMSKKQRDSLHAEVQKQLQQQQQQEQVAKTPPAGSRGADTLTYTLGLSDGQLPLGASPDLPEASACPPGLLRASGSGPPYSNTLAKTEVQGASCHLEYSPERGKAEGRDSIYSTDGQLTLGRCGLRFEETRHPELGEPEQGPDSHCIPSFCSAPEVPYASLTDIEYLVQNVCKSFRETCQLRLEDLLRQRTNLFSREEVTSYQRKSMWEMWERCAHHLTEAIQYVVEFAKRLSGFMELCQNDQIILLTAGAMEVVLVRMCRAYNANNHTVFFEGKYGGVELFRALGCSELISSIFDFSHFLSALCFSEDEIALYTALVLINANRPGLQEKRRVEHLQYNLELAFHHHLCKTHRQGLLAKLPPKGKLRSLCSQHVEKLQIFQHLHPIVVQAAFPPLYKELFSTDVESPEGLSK
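Luminescence from a UAS-regulated Photinus luciferase reporter in stably transfected Drosophila Schneider cells is measured; decreased signal marks ROR gamma inhibition. Fusion expression is induced by 700 uM copper sulfate for 20 hr.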
TRPV1 agonist – HTS Assay for Compounds that Act as Agonists of the Vanilloid Receptor 1. 0.19% of 320,000 active. activation, % at 8.33 µM. Transient receptor potential cation channel subfamily V member 1 (Homo sapiens), Q8NER1. TRPV1-expressing cells, Fluo-8 calcium influx, agonist mode; in the data active means activation above about 80%; inconclusive means between about 30% and that limit; further: 0% is about no effect
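TRPV1-expressing cells were cultured overnight at 35.5C and loaded with Fluo-8 calcium dye for 40 to 90 min at room temperature. After a 10 s baseline, compound was added and calcium influx was read kinetically for 3 min (ex 480/em 520 nm).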
Gal4-VP16 FLuc – VP16 counterscreen qHTS for inhibitors of ROR gamma transcriptional activity; Drosophila S2 Gal4-VP16 UAS-luciferase, luminescence, 20 h; Potency, µM (top dose mostly 53.6 µM), inactives show top-dose activity, negative = inhibition, actives largely listed as inhibitors; 3.5% of 310,000 active; AID 2546, 2010;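 further: Gal4-VP16 expression switched on by copper sulfate through the metallothionein promoter; potency means the concentration at half of the fitted maximal effect; on the % scale 0 is the no-effect control and ±100 the full control effect; nearly all actives have a fitted effect of over 50% in size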
uPA surface inh – qHTS for Inhibitors of Cell Surface uPA Generation. 0.31% of 330,000 active. Potency, µM (top dose mostly 38.3 µM), without a hit: at the top dose activity change, negative = inhibition, hits mostly inhibitors. AID 540303, 2011. cell surface uPA generation assay, qHTS; active means well fitted inhibition curve with a large enough effect; inconclusive means small, poorly fitted or top-dose-only effect; inactive means no such curve, though single readings can be large or run the other way; tested in mouse RAW 264.7 cells; further: potency means the concentration at half of the fitted maximal effect; on the % scale 0 is the no-effect control and ±100 the full control effect; nearly all actives have a fitted effect of over 55% in size
TRPV1 potentiator – HTS Assay for Compounds that Act as Potentiators of the Vanilloid Receptor 1; potentiation, % at 8.33 µM; Transient receptor potential cation channel subfamily V member 1 (Homo sapiens), Q8NER1; TRPV1-expressing cells, Fluo-8 calcium influx, capsaicin EC20 potentiation; 0.02% of 320,000 active; in the data active means potentiation above about 80%; inconclusive means between about 30% and that limit; further: 0% is about no effect
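TRPV1-expressing cells were cultured overnight at 35.5C and loaded with Fluo-8 calcium dye for 40 to 90 min at room temperature. After a 10 s baseline, compound was added and calcium influx was read kinetically for 3 min (ex 480/em 520 nm).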
* = called active by the depositor; [ ] = remark or other dose. Unless noted, the call rests on the fitted dose curve; in most records, active means well fitted curve in the direction sought with a large enough effect; inconclusive means small, poorly fitted or top-dose-only effect, or another doubt; inactive means no such curve, though single readings can be large; an effect the other way counts as inactive or inconclusive.

`Cc1onc(-c2ccccc2Cl)c1C(=O)NC(=S)Nc1ccccc1F` gave RORg inh 5.01µM*, TRPV1 agonist 17.7, Gal4-VP16 FLuc inconclusive, uPA surface inh -4.8% and TRPV1 potentiator -2.9.
`N#Cc1ccc(NC(=S)Nc2ccccc2)cc1` gave RORg inh -16.7%, TRPV1 agonist 0.1, Gal4-VP16 FLuc -2.0%, uPA surface inh -1.6% and TRPV1 potentiator 7.0.
S=C(NCC1CC1)N/N=C/c1ccccc1Cl was read as RORg inh 5.62µM*, TRPV1 agonist 5.9, Gal4-VP16 FLuc inconclusive, uPA surface inh 1.6% and TRPV1 potentiator -2.1.
CC(C)(C)OC(=O)NS(=O)(=O)Nc1ccccc1Br was read as RORg inh 7.7% and Gal4-VP16 FLuc -6.0%.
`Cc1nc2ccccc2c(=O)n1/N=C/c1ccccn1` gave RORg inh -5.1%, TRPV1 agonist 1.5, Gal4-VP16 FLuc -3.9%, uPA surface inh -5.0% and TRPV1 potentiator 10.7.
Screening CC(C)C(C(=O)Nc1nccs1)c1ccccc1 (configuration not stated) returned RORg inh 11.2µM*, TRPV1 agonist 1.7, Gal4-VP16 FLuc inconclusive, uPA surface inh 1.4% and TRPV1 potentiator 0.2.
For CCN(CC(=O)Nc1ccc(NC(C)=O)cc1)C(=O)CCCc1c[nH]c2ccccc12 the results were TRPV1 agonist -1.2, uPA surface inh 20.6% and TRPV1 potentiator 2.1.
`CCOC(=O)N1CCC(N(CCOC)C(=S)Nc2cccc(SC)c2)CC1` gave RORg inh 20µM*, TRPV1 agonist 5.3, Gal4-VP16 FLuc 4.0%[10 µM], uPA surface inh 1.1% and TRPV1 potentiator -5.0.
For COc1ccc(O[C@H]2C=C[C@@H](c3ccccc3)O[C@@H]2CO/N=C\[C@@H](C)[C@H](OCc2ccccc2)C(C)C)cc1 the results were RORg inh -1.7%[10 µM] and Gal4-VP16 FLuc -1.1%[10 µM].
`CNC(=S)N/N=C/c1ccc2c(c1)OCCO2` gave RORg inh inconclusive, TRPV1 agonist -8.4, Gal4-VP16 FLuc 0.631µM*, uPA surface inh -0.7% and TRPV1 potentiator 2.9.
COc1cc(/C=N/n2c(C)nc3ccccc3c2=O)cc(OC)c1O was read as RORg inh -2.1%, TRPV1 agonist 4.2, Gal4-VP16 FLuc -8.8%, uPA surface inh 6.2% and TRPV1 potentiator -11.4.
CC(C)Nc1nnc(SCC(=O)N2CCN(C(=O)c3ccco3)CC2)s1 was read as TRPV1 agonist -6.5, uPA surface inh 0.5% and TRPV1 potentiator 7.3.
`Cc1cc(NC(=O)Nc2ccc(N(C)C)cc2)c2cc(F)cc(F)c2n1` gave RORg inh inconclusive and Gal4-VP16 FLuc 6.1%.
`O=C(CSc1nnc(-c2ccco2)o1)c1ccc([N+](=O)[O-])cc1` gave RORg inh 0.794µM*, TRPV1 agonist 0.2, Gal4-VP16 FLuc 0.891µM*, uPA surface inh 13.2% and TRPV1 potentiator 20.6.
For CC1=CC(=O)OC1Cc1ccc2ccccc2n1 (configuration not stated) the results were RORg inh inconclusive and Gal4-VP16 FLuc 3.5%.
CCn1c(-c2ccc(C(C)(C)C)cc2)n[nH]c1=S was read as RORg inh inconclusive, TRPV1 agonist inconclusive, Gal4-VP16 FLuc 3.16µM*, uPA surface inh -1.4% and TRPV1 potentiator -27.6.
For CC[C@H](C)Cc1cn([C@@H](CCCN=C(N)N)C(=O)NCCCCCCCCCCC(=O)N2CCNCC2)nn1 the results were TRPV1 agonist 5.2, uPA surface inh -0.7% and TRPV1 potentiator -5.8.
Screening C=CCOC(=O)C(C(C)=O)C(NC(=O)OC)c1ccc2ccccc2c1 (configuration not stated) returned RORg inh -9.2%[10 µM] and Gal4-VP16 FLuc 11.3%[10 µM].
Fc1cccc(/C=N/Nc2nc3ccccc3[nH]2)c1 was read as RORg inh 10µM*, TRPV1 agonist 24.2, Gal4-VP16 FLuc inconclusive, uPA surface inh -3.6% and TRPV1 potentiator -15.7.
CCCC(=O)N/C(N)=N/c1nc2ccccc2o1 was read as RORg inh 10µM*, TRPV1 agonist 15.8, Gal4-VP16 FLuc -28.5%, uPA surface inh -3.5% and TRPV1 potentiator -19.7.
Screening Cc1cccc(NC(=O)c2cnc3ccccn3c2=O)c1 returned RORg inh 2.51µM*, TRPV1 agonist 6.2, Gal4-VP16 FLuc inconclusive, uPA surface inh inconclusive and TRPV1 potentiator 4.1.
Screening O=Cc1cc(N=Nc2ccccc2Cl)ccc1O returned RORg inh 11.2µM*, TRPV1 agonist 1.1, Gal4-VP16 FLuc 6.0%, uPA surface inh 8.91µM* and TRPV1 potentiator 21.8.
For CC(=O)c1ccc(NC(=S)NCCc2ccccn2)cc1 the results were RORg inh inconclusive, TRPV1 agonist 0.1, Gal4-VP16 FLuc -23.3%, uPA surface inh 1.6% and TRPV1 potentiator 5.0.
For O=C(Cc1ccccc1)NCCSCc1ccccc1 the results were RORg inh 44.8%, TRPV1 agonist 17.3, Gal4-VP16 FLuc -8.0%, uPA surface inh 5.2% and TRPV1 potentiator -9.5.
CN(C(=O)c1ccoc1)c1ccccc1I was read as RORg inh -2.4% and Gal4-VP16 FLuc -17.3%.
For CC(=O)c1cc(-c2ccc(F)cc2)n(CCC(=O)Nc2cccnc2)c1C the results were RORg inh -4.8%, TRPV1 agonist 81.4*, Gal4-VP16 FLuc -6.2%, uPA surface inh -1.6% and TRPV1 potentiator -26.1.
For COc1ccc(C(=O)N/N=C/c2cc(Br)ccc2O)cc1OC the results were RORg inh 3.16µM*, TRPV1 agonist 8.3, Gal4-VP16 FLuc 4.47µM*, uPA surface inh -9.4% and TRPV1 potentiator -1.0.
Screening C=Cc1ccc(C=C)cc1 returned RORg inh 1.5% and Gal4-VP16 FLuc 9.0%.
Screening COC(=O)COc1c(Cl)cc(Cl)c2ccc(C)nc12 returned RORg inh inconclusive, TRPV1 agonist 16.3, Gal4-VP16 FLuc 22.4µM*, uPA surface inh 2.9% and TRPV1 potentiator -2.7.
Screening Cc1ccc(Cn2c(=S)[nH]c3ccccc3c2=O)cc1 returned RORg inh 3.98µM*, TRPV1 agonist inconclusive, Gal4-VP16 FLuc 6.31µM*, uPA surface inh 10.8% and TRPV1 potentiator -19.0.
